Source: PubChem BioAssay (National Center for Advancing Translational Sciences (NCATS))
TGFb inhibitor: TGF-b pathway inhibition. AID 588855. 410,000 tested, 1.2% active. HepG2 CAGA-GFP TGF-b/SMAD3 reporter, GFP fluorescence, 18 h; TGF-beta stimulated, 500 pg/mL final. Potency, µM (titrated, usually from 46.1 µM), actives largely listed as inhibitors; also: nearly all actives have a fitted effect of over 65% in size
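Read-out: total well GFP (ex488/em500-530) summed from mean per-cell fluorescence. Cells: HEPG2 CAGA-GFP, 1% FBS DMEM, 18 h at 37 degrees C with 500 pg/mL final TGF-beta. Unstimulated wells served as the full-inhibition control; stimulated DMSO wells = 0%.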
HepG2 tox: counter-screen for TGF-b inhibitors: cytotoxicity in HepG2 cells. HepG2 CAGA-GFP viability, ATP luminescence, 18 h. Potency, µM (series often up to 46.1 µM), most hits filed as cytotoxic. 410,000 tested, 0.76% active
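HepG2 CAGA-GFP cells (1000/well, DMEM with 1% FBS) received compound, then TGF-beta at 500 pg/mL final, and were incubated 18 hours at 37 degrees C. Viability was read by CellTiter-Glo luminescence. Media-only wells were set as complete cell-killing and DMSO as no toxicity.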
DT40 TDP1 CPT: DT40-hTDP1 cell growth loss with CPT; chicken DT40 Tdp1-/-;hTDP1 cells + 20 nM CPT, ATP luminescence, 48 h; Potency, µM (top dose mostly 46.2 µM), hits mostly inhibitors; 420,000 tested, 12% active; also: nearly all actives have a fitted effect of over 55% in size
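Chicken DT40 Tdp1-/- cells stably complemented with human TDP1 were seeded at 400 cells/well in medium containing 20 nM camptothecin, exposed to pin-transferred compounds, and grown at 37 °C for at least 48 hr. Viability was read as ATP luminescence.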
TDP1 cell noCPT: qHTS for Inhibitors of human tyrosyl-DNA phosphodiesterase 1 (TDP1): qHTS in cells in absence of CPT | DT40 Tdp1-/- hTDP1 cells, no CPT, ATP luminescence, 48 h | Potency, µM (top dose mostly 46.2 µM), usual class: inhibitors | 420,000 tested, 15% active | AID 686978, 2013; also: nearly all actives have a fitted effect of over 55% in size
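Growth kinetics read by CellTiter-Glo luminescence after ≥48 hr at 37 °C. Cells: DT40 Tdp1-/- stably carrying human TDP1, 400 per well, compound exposure in the absence of CPT (DMSO vehicle).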
ATXN2 expr inh: inhibitors of ATXN2 expression. HEK-293 ATXN2-luciferase reporter, luminescence, 24 h. Potency, µM (titrated, usually from 57 µM), most hits filed as inhibitors. 360,000 tested, 0.72% active. AID 1745845; also: nearly all actives have a fitted effect of over 55% in size
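qHTS (up to 57 uM final) was run with 24 h compound exposure of reporter cells at 37 °C. Each well was multiplexed: SteadyGlo luminescence measured ATXN2-luciferase expression after a fluorogenic Gly-Phe-AFC viability readout (25 uM final).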
ATXN viability: viability counter-screen for ATXN expression inhibitors | S2 cells (HEK-293 line with an ATXN2-luciferase reporter) viability, CellTiter-Fluor protease fluorescence, 24 h | 400,000 tested, 0.49% active | Potency, µM (highest dose often 56.7 µM), actives largely listed as cytotoxic; also: nearly all actives have a fitted effect of over 40% in size
Each line names hits and unclear results; the compound was inactive in the other large screens. Sampled rows, rich in hits. Any-hit rate of the full collection: about 17%. Calls follow the shape of the dose curve; as a rule, active = well fitted curve in the direction sought with a large enough effect; inconclusive = small, poorly fitted or top-dose-only effect, or another doubt; inactive = no such curve, though single readings can be large; an effect the other way counts as inactive or inconclusive.

COc1cc(C(CC(=O)NCc2ccc(F)cc2)N2Cc3ccccc3C2=O)cc(OC)c1OC (stereo unspecified)	DT40 TDP1 CPT inconclusive, TDP1 cell noCPT 16µM
CN(CC(=O)Nc1ccc(Cl)c(C(F)(F)F)c1)C(=O)c1ccc(N2CCOCC2)c([N+](=O)[O-])c1	TGFb inhibitor inconclusive, DT40 TDP1 CPT 23µM, TDP1 cell noCPT 26µM, ATXN2 expr inh inconclusive, ATXN viability inconclusive
O=S(=O)(c1ccc2ncn(O)c2c1)N1CCOCC1	DT40 TDP1 CPT inconclusive, TDP1 cell noCPT inconclusive
O=C(CN1CCN(Cc2ccccc2)CC1)c1ccc(Br)cc1	DT40 TDP1 CPT inconclusive
C=CCn1c(C)cc(C(=O)COC(=O)CCc2cc(OC)c(OC)c(OC)c2)c1C	none
c1cc(Nc2ncnc3sccc23)cc(-c2nnc3n2CCCCC3)c1	DT40 TDP1 CPT 20.6µM, TDP1 cell noCPT inconclusive, ATXN viability inconclusive
COC(=O)C(Cc1ccccc1)NS(=O)(=O)c1ccccc1Br (stereo unspecified)	none
CC1CCN(c2ccccc2NC(=S)NC(=O)c2ccco2)CC1	TGFb inhibitor inconclusive, DT40 TDP1 CPT inconclusive, TDP1 cell noCPT 29µM
CC(C)C(C(=O)Nc1nccs1)c1ccc(Cl)cc1 (stereo unspecified)	TGFb inhibitor inconclusive, DT40 TDP1 CPT inconclusive, TDP1 cell noCPT inconclusive
Cc1ccc(N(Cc2ccccc2)C(=O)Cc2ccc(S(=O)(=O)N3CCOCC3)s2)cc1	TGFb inhibitor inconclusive, DT40 TDP1 CPT inconclusive, TDP1 cell noCPT inconclusive
COc1ccc(NC(=O)CC(C)S(=O)(=O)c2cc3c(cc2C)NC(=O)CO3)cc1OC (stereo unspecified)	none
CN(CC(=O)Nc1ccccc1Cl)C(=O)c1ccc(N2CCCCCC2)c([N+](=O)[O-])c1	TGFb inhibitor inconclusive, DT40 TDP1 CPT 23µM, TDP1 cell noCPT 18µM
Cc1ccc(NC(=O)Cc2nc(COC(=O)Cc3cccc(C(F)(F)F)c3)cs2)cc1	none
Brc1ccc(-c2nc3ncccn3c2NC2CCCCC2)o1	DT40 TDP1 CPT 16µM, TDP1 cell noCPT inconclusive
O=C(/C=C/c1ccc(-c2ccccc2)o1)c1ccccc1	DT40 TDP1 CPT inconclusive, TDP1 cell noCPT inconclusive
Cc1c(C(=O)N/N=C/C(C)C)[nH]c2c([N+](=O)[O-])cccc12	TDP1 cell noCPT 23µM
COc1ccccc1-c1nnc(Nc2nc3c(OC)cccc3s2)o1	TGFb inhibitor inconclusive, DT40 TDP1 CPT 0.92µM, TDP1 cell noCPT 0.731µM, ATXN viability inconclusive
CCOc1cc(N2CCOCC2)c(OCC)cc1NC(=O)c1ccc(OC)cc1	DT40 TDP1 CPT 6.5µM, TDP1 cell noCPT 7.3µM
O=C(c1ccc(Nc2nccc(-c3cc4ccccc4s3)n2)cc1)N1CCC(N2CCCC2)CC1	ATXN2 expr inh 19µM (no result: TGFb inhibitor, HepG2 tox, DT40 TDP1 CPT, TDP1 cell noCPT, ATXN viability)
CC(=O)OCC(NC(=O)C(CCCCNC(=O)OCc1ccccc1)NC(=O)OC(C)(C)C)C1OC(n2cc(C)c(=O)[nH]c2=O)C(OC(C)=O)C1OC(C)=O (stereo unspecified)	none (no result: DT40 TDP1 CPT, TDP1 cell noCPT, ATXN2 expr inh, ATXN viability)
COc1ccccc1CNC(=O)C(=O)c1cn(CC(=O)N2CCOCC2)c2ccccc12	none
CC(C)Oc1ccc(CNC(=O)CCCn2c(=O)c3cccn3c3ccccc32)cc1	DT40 TDP1 CPT 16µM, TDP1 cell noCPT 23µM (no result: ATXN2 expr inh, ATXN viability)
COc1cccc(CNCCSc2nnnn2C)c1OCc1ccc(F)cc1	DT40 TDP1 CPT inconclusive, TDP1 cell noCPT 21µM
COc1ccc2c(c1)CC(C(=O)Nc1cccc(C)c1C)CO2 (stereo unspecified)	none
CCc1noc(C)c1C(=O)N(Cc1ccccc1)c1c(N)n(CCOC)c(=O)[nH]c1=O	TDP1 cell noCPT inconclusive
Cc1ccc(CNC(=O)CSc2nc3ccccc3c(=O)n2CCCO)cc1	none
COc1ccc(F)c(CN2CCOc3ccc(CN4CCCCC4CO)cc3C2)c1 (stereo unspecified)	none (no result: TGFb inhibitor, HepG2 tox, ATXN2 expr inh)
CC(C)CCN(Cc1ccco1)S(=O)(=O)c1csc(C(N)=O)c1	DT40 TDP1 CPT 18µM, TDP1 cell noCPT 23µM
CC(=O)Nc1ccc(Oc2cncc(Cl)c2)nc1	DT40 TDP1 CPT inconclusive, TDP1 cell noCPT inconclusive
Cc1cc(C)n(CC(=O)NC2CCCCC2C)c(=O)c1C#N (stereo unspecified)	none
COC(=O)c1ccc(OCC2c3cc(OC)c(OC)cc3CCN2C(=O)c2ccc(OC)cc2)cc1 (stereo unspecified)	DT40 TDP1 CPT inconclusive, TDP1 cell noCPT inconclusive
CCOc1cc(CNC(=O)CCCn2c(=O)c3cccn3c3cccnc32)cc(OCC)c1OCC	TGFb inhibitor inconclusive, DT40 TDP1 CPT inconclusive, TDP1 cell noCPT 23µM (no result: ATXN2 expr inh)
CN(C)c1ccc(/C=C/c2cc(Cl)nc3ccccc23)cc1	TGFb inhibitor inconclusive, DT40 TDP1 CPT inconclusive (no result: ATXN2 expr inh, ATXN viability)
COC(=O)c1cc(NC2(c3ccccc3)C(=O)c3ccccc3C2=O)cc(C(=O)OC)c1	none
O=C1c2ccccc2C(c2nnnn2-c2ccc3c(c2)OCCO3)N1Cc1cccs1 (stereo unspecified)	DT40 TDP1 CPT inconclusive, TDP1 cell noCPT inconclusive (no result: TGFb inhibitor, HepG2 tox)
COc1ccc(-n2nc(C(=O)NCCc3ccc(OC)c(OC)c3)c3c4ccccc4n(C)c3c2=O)cc1	TGFb inhibitor inconclusive, DT40 TDP1 CPT 16µM, TDP1 cell noCPT 15µM (no result: ATXN2 expr inh, ATXN viability)
COc1ccccc1-c1nnc(SC(C)C(=O)O)n1-c1ccccc1 (stereo unspecified)	none (no result: ATXN2 expr inh)
CCCCOc1ccc(C(O)(CCC)CCN2CCOCC2)cc1 (stereo unspecified)	TGFb inhibitor inconclusive, DT40 TDP1 CPT 21µM, TDP1 cell noCPT 16µM
CCOc1ccccc1CNS(=O)(=O)c1ccc(-c2coc(C)n2)cc1	DT40 TDP1 CPT 16.4µM, TDP1 cell noCPT 16.4µM
COc1ccc(S(=O)(=O)N(Cc2nc(-c3cccc(C)c3)no2)C2CCCCC2)cc1	DT40 TDP1 CPT 14.6µM, TDP1 cell noCPT inconclusive (no result: ATXN2 expr inh, ATXN viability)
CC1(C)CC(=O)c2cc(C(=O)Nc3cccc4ccccc34)c(=O)[nH]c2C1	DT40 TDP1 CPT inconclusive, TDP1 cell noCPT 16µM (no result: ATXN2 expr inh, ATXN viability)
COc1ccccc1-c1c(-c2ccc(OCC(=O)NN)cc2O)n[nH]c1C(F)(F)F	DT40 TDP1 CPT 9.2µM, TDP1 cell noCPT 13µM
